# Screens as filed in PubChem.
# Rows were chosen to be rich in hits. Some 19% of all compounds tested hit in one or more screens of this group.
# ELG1 DNA repair: qHTS screen for small molecules that inhibit ELG1-dependent DNA repair in human embryonic kidney (HEK293T) cells expressing luciferase-tagged ELG1; HEK293T ELG1-luciferase reporter, luminescence, 16 h; DNA damage induced by 5-fluorouridine; Potency, µM (top dose mostly 46.1 µM), inactives show top-dose activity change, negative = inhibition, most hits filed as inhibitors; 330,000 tested, 2.3% active; AID 504467, 2011; note: potency is the fitted concentration of half-maximal effect; nearly all actives have a fitted effect of over 55% in size
#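 5-Fluorouridine DNA damage + compound/DMSO, 2,000 cells/well, 16 h, 37 °C/5% CO2. ONE-Glo, 30 min RT, luminescence. Readout = decrease in reporter signal.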
# HT1080 IDH1KD tx: qHTS for induction of synthetic lethality in tumor cells producing 2HG: qHTS for the HT-1080-IDH1KD cell line; Potency, µM (top dose mostly 46.1 µM), for inactives: top-dose activity, negative = toxicity, hits mostly cytotoxic; AID 686971, 2013; HT-1080 IDH1 knockdown viability, ATP luminescence, 48 h; 360,000 tested, 2% active;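 note: potency is the fitted concentration of half-maximal effect; 0% = DMSO wells and -100% = cell-free medium wells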
#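 % activity derives from luminescence (CellTiter-Glo), normalised to DMSO and no-cell wells. HT-1080-IDH1KD cells, 750/well, had 48 h compound exposure at 37 °C.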
# TDP1 cell noCPT: qHTS for Inhibitors of human tyrosyl-DNA phosphodiesterase 1 (TDP1): qHTS in cells in absence of CPT. 420,000 tested, 15% active. DT40 Tdp1-/- hTDP1 cells, no CPT, ATP luminescence, 48 h. Potency, µM (top dose mostly 46.2 µM), inactives show top-dose activity change, negative = growth inhibition, hits mostly inhibitors; note: potency is the fitted concentration of half-maximal effect; nearly all actives have a fitted effect of over 55% in size
#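 Cells were dispensed at 400 per well, compounds added by pin tool, plates incubated ≥48 hr at 37 °C, then CellTiter-Glo added for 30 min at room temperature before luminescence reading. Line: DT40 Tdp1-/- complemented with hTDP1; camptothecin omitted.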
# HT1080NT lethal: qHTS for induction of synthetic lethality in tumor cells producing 2HG: qHTS for the HT-1080-NT fibrosarcoma cell line; 360,000 tested, 1.6% active; HT-1080-NT fibrosarcoma viability, CellTiter-Glo ATP luminescence, 48 h; AID 686970, 2013; Potency, µM (titrated, usually from 46.1 µM), for inactives: at the top dose activity, negative = less viability, actives largely listed as cytotoxic;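 note: NT is the 2HG producing partner of a matched IDH1 knockdown line; potency is the fitted concentration of half-maximal effect; 0% = DMSO-treated cells and -100% = media-only wells without cells; nearly all actives have a fitted effect of over 55% in size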
#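 Read-out is CellTiter-Glo luminescence after 10 minutes at room temperature, following 48 hours' compound treatment of HT-1080-NT cells (750 cells/well, RPMI, 5% FBS, 37 degrees C).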
# IL-1B inflam inh: qHTS for Inhibitors of Inflammasome Signaling: IL-1-beta AlphaLISA Primary Screen. AID 743279, 2014. 360,000 tested, 4.7% active. THP-1 LPS/ATP IL-1B secretion, AlphaLISA, 16 h; stronger effect = lower value. activity change, % at 57.5 µM; in the data active = activity change below about -50%; inconclusive = mostly about -30% to -49%
#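 THP-1 cells pretreated 1 hr with compounds (up to 57.5 uM final), then stimulated with LPS (250 ng/mL final) plus ATP (1.25 mM final); secreted IL-1B measured by AlphaLISA after 16 hr, decreased signal indicating inhibition.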
# TDP1 cell CPT: qHTS for Inhibitors of human tyrosyl-DNA phosphodiesterase 1 (TDP1): qHTS in cells in presence of CPT. chicken DT40 Tdp1-/-;hTDP1 cells + 20 nM CPT, ATP luminescence, 48 h. Potency, µM (series often up to 46.2 µM), without a hit: at the top dose activity change, negative = growth inhibition, usual class: inhibitors. 420,000 tested, 12% active; note: potency is the fitted concentration of half-maximal effect; nearly all actives have a fitted effect of over 55% in size
#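 Chicken DT40 Tdp1-/- cells stably complemented with human TDP1 were seeded at 400 cells/well in medium containing 20 nM camptothecin, exposed to pin-transferred compounds, and grown at 37 °C for at least 48 hr. Viability was read as ATP luminescence.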
# Numbers without * were called inactive; ? = inconclusive; . = not tested or not shown; [ ] = another dose, or the depositor's remark. Unless noted, calls come from the whole dose curve; as a rule, active = well fitted curve in the direction sought with a large enough effect; inconclusive = small, poorly fitted or top-dose-only effect, or another doubt; inactive = no such curve, though single readings can be large; an effect the other way counts as inactive or inconclusive. Unless noted, % is set by controls: 0 for no effect and ±100 for the full control effect.
SMILES,ELG1 DNA repair,HT1080 IDH1KD tx,TDP1 cell noCPT,HT1080NT lethal,IL-1B inflam inh,TDP1 cell CPT
CCOC(=O)N1CCc2c(sc3c2c(=O)n(-c2ccc(Cl)cc2)c(=O)n3CC(C)C)C1,.,.,-2.7%,.,.,-13.1%
Cc1[nH]n(-c2ccccc2)c(=O)c1N=Nc1cccc(Cl)c1,?,14.0%,?,?,13.8,-25.0%
Fc1ccc(Cn2cnc3ccccc32)cc1,-1.6%,-11.1%,-34.0%,-11.3%,-13.6,-27.7%
Cc1ccc(NC(=O)CSc2nc3c(sc4ccccc43)c(=O)n2CCCC(=O)NC2CCCC2)cc1C,.,.,13.2%,.,.,-3.5%
COc1ccccc1CNC(=O)CCCN1C(=O)COc2ccc(C)cc21,-13.0%,9.3%,-24.4%,-1.1%[9.24 µM],-13.5,?
COc1ccccc1NC(=O)N(C)C[C@@H]1OCc2ccccc2-c2c(n(C)c3ccccc23)C(=O)N([C@H](C)CO)C[C@@H]1C,.,11.0%,23.1µM*,-11.6%,-29.7,20.6µM*
O=C(NNc1cccc(Cl)c1)c1cccnc1Oc1ccccc1,?,6.51µM*,-10.9%,?,.,1.2%
O=C(COc1ccccc1C(=O)OCC(=O)N1CCOCC1)Nc1ccc(Br)cc1,.,3.4%,14.1µM*,0.7%,.,15.8µM*
COCCN(Cc1cc2cccc(C)c2[nH]c1=O)C(=O)c1ccccc1,0.6%,3.4%,-2.4%,8.4%,15.4,-12.4%
Cc1cccc(CNc2ncncc2-c2ccccc2CN(C)C)c1,.,.,-11.6%,.,.,-4.4%
Cc1[nH]n(-c2ccccc2)c(=O)c1/C=C1/C=c2ccccc2=N1,?,-4.8%,20.6µM*,-0.6%,18.9,?
Cc1ccc(CCNC(=O)CCCn2c(=O)c3cccn3c3ccc(F)cc32)cc1,.,.,16.4µM*,.,.,?
COc1ccc(C(c2c(O)ccc3ccccc23)N2CCOCC2)c(OC)c1 (stereo not drawn),?,?,29.1µM*,-8.3%,0.0,?
COc1cc(CNc2cccc3[nH]c(C(F)(F)F)nc23)cc(OC)c1,?,-6.6%,25.9µM*,-15.0%,41.1,23.1µM*
CC(C)(C)OC(=O)N1CCC(c2c(C(=O)NCCc3ccccc3)cnn2-c2ccc(F)cc2F)CC1,.,.,18.4µM*,.,.,20.6µM*
COc1cc(-c2noc(-c3ccc(NC4CCCC4)c([N+](=O)[O-])c3)n2)cc(OC)c1OC,.,.,-26.0%,.,.,-20.3%
CCN1/C(=C\C(=S)Nc2ccccc2)Sc2ccccc21,?,9.2µM*,3.26µM*,14.6µM*,-97.1*,3.66µM*
CCc1nc(CN2CCCC(C(=O)c3ccc4c5c(cccc35)CC4)C2)c(C)[nH]1 (stereo not drawn),?,16.4µM*,16.4µM*,14.6µM*,-99.9*,?
COc1ccc(-c2cc(OC)c3c(C)oc(C)c3c(=O)c2)cc1OC,0.0%,-21.1%,?,-15.1%,?,?
COc1ccccc1N1CCN(C(=O)/C=C/c2ccccc2)CC1,9.9%,-0.3%,16.4µM*,-2.2%,3.9,?
O=C(NCCc1ccco1)c1cc(COc2cccc(C(F)(F)F)c2)on1,-15.5%,?,?,-19.8%,-83.3*,?
O=C(C1CC1)N1CCc2cc(Br)cc(S(=O)(=O)N3CCN(c4cccc(C(F)(F)F)c4)CC3)c21,.,.,8.2µM*,.,.,?
CC(C)CCNC(=O)CCCN1C(=O)c2ccccc2Sc2ncccc21,.,.,?,.,.,14.6µM*
CNC(=S)N/N=C(\C)c1ccc2c(c1)OCCO2,?,19.8%,-4.4%,29.6%,13.0,-2.5%
CCOC(=O)Cc1nnc2c(Nc3ccc(Cl)cc3)nc3nonc3n12,?,9.2µM*,?,?,25.1,?
SMILES,ELG1 DNA repair,HT1080 IDH1KD tx,TDP1 cell noCPT,HT1080NT lethal,IL-1B inflam inh,TDP1 cell CPT
COc1cc(OC)c2ccc(=O)oc2c1C(CCN1CCCC1)c1ccc2c(c1)OCO2 (stereo not drawn),6.5%,-6.5%,18.4µM*,-9.0%,-4.7,?
CCCCn1c(C)cc(C)c(S(=O)(=O)c2ccccc2C)c1=O,-24.4%,-14.1%,?,-0.1%,16.7,?
O=C1Cn2nnc(-c3ccccc3)c2C2c3ccccc3CCN12 (stereo not drawn),.,4.2%,?,6.9%,31.8,?
COC(=O)c1sc(N2C(=O)c3oc4cc(C)c(C)cc4c(=O)c3C2c2ccccc2F)nc1C (stereo not drawn),.,.,1.2%,.,.,8.1%
Cc1ccc(-n2ncc(C(=O)O)c2C2CCN(C(=O)OC(C)(C)C)CC2)cc1,-4.9%,10.1%,-29.0%,19.6%,14.9,-8.6%
CC(=O)N1CCC(N(CCN2CCOCC2)C(=S)Nc2cc(C)ccc2C)CC1,0.9%,14.2%,?,15.8%,-8.0,-6.6%
COc1cc(NS(=O)(=O)c2ccc(NC(=O)c3cccnc3)cc2)ncn1,-3.5%,16.4%,18.6%,11.4%,36.0,5.2%
